A selection: hits, their analogues and other compounds. The true share with any hit is near 4.8%.
USP2a inh: qHTS Assay for Inhibitors of Ubiquitin-specific Protease USP2a Using CHOP2 as the Reporter; Ubiquitin carboxyl-terminal hydrolase 2 (Homo sapiens), O75604; USP2 core, Ub-CHOP2 coupled fluorogenic reporter, 485/531; Potency, µM (doses to about 38.3 µM), inactives show top-dose activity change, negative = inhibition, hits mostly inhibitors; actives 0.01% (n = 330,000);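 also: potency is read from the fitted curve at half-maximal effect; plate controls were DMSO wells for no effect and full inhibition by NEM control for full effect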
Target sequence (O75604 whole entry, looked up): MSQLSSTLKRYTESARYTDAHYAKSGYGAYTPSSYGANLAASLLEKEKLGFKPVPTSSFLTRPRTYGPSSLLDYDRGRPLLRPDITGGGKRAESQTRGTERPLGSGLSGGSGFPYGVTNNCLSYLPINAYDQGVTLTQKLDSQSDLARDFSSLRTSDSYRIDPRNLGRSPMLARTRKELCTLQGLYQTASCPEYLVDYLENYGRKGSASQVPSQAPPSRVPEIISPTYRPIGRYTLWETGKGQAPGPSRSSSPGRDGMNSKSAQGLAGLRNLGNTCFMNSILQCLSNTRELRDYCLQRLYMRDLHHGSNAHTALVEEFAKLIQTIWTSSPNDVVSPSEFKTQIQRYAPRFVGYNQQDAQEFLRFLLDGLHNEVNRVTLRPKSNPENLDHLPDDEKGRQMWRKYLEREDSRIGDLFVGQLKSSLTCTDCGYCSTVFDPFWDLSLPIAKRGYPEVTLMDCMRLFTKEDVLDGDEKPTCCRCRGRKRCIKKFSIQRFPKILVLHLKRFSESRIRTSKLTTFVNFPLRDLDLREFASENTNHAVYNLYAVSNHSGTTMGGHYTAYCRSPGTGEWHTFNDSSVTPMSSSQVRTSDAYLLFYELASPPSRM
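Deubiquitinase activity read as fluorescence (485/531 nm) after Ub-CHOP2 cleavage activates the enterokinase reporter on its substrate; USP2 core 10nM, Ub-CHOP2 and substrate 25nM each, 30min compound preincubation then 60min RT; data normalized to NEM, curves fitted.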
ATXN viability: Viability Counterscreen for Primary qHTS for Inhibitors of ATXN expression; S2 cells (HEK-293 line with an ATXN2-luciferase reporter) viability, CellTiter-Fluor protease fluorescence, 24 h; AID 651635, 2014; Potency, µM (series often up to 56.7 µM), most hits filed as cytotoxic; actives 0.49% (n = 400,000); also: potency is read from the fitted curve at half-maximal effect; nearly all actives have a fitted effect of over 40% in size
ATXN2 expr inh: Primary qHTS for Inhibitors of ATXN expression. HEK-293 ATXN2-luciferase reporter, luminescence, 24 h. Potency, µM (titrated, usually from 57 µM), without a hit: top-dose activity change, negative = inhibition, hits mostly inhibitors. actives 0.72% (n = 360,000). AID 1745845, 2022; also: potency is read from the fitted curve at half-maximal effect; % is scaled to controls: 0 for no effect and ±100 for the full control effect; nearly all actives have a fitted effect of over 55% in size
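ATXN2-luciferase reporter cells (luciferase flanked by upstream and downstream ATXN2 gene portions) were treated 24 h at 37 °C with compounds at up to 57 uM. SteadyGlo luminescence gave expression; GF-AFC fluorescence gave viability.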
USP1-UAF1 inh: Inhibitors of USP1/UAF1: Primary Screen. Ubiquitin carboxyl-terminal hydrolase 1 (Homo sapiens), O94782. recombinant USP1/UAF1, Ub-Rhodamine cleavage fluorescence. Potency, µM (top dose mostly 57.1 µM), without a hit: top-dose activity change, negative = inhibition, actives largely listed as inhibitors. actives 0.23% (n = 390,000); also: potency is read from the fitted curve at half-maximal effect; % is scaled to controls: 0 for no effect and ±100 for the full control effect; nearly all actives have a fitted effect of over 60% in size
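USP1/UAF1 complex at 1 nM was preincubated with compound for 15 min at room temperature, then Ub-Rho substrate (150nM final) was added. Fluorescence (480/540 nm) was read kinetically, 6 reads every 60 seconds.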
IL-1B inflam inh: qHTS for Inhibitors of Inflammasome Signaling: IL-1-beta AlphaLISA Primary Screen | THP-1 LPS/ATP IL-1B secretion, AlphaLISA, 16 h; active compounds read low | activity change, % at 57.5 µM | actives 4.7% (n = 360,000) | AID 743279, 2014; in the data active = activity change below about -50%; inconclusive = mostly about -30% to -49%; also: % is scaled to controls: 0 for no effect and ±100 for the full control effect
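THP-1 cells pretreated 1 hr with compounds (up to 57.5 uM final), then stimulated with LPS (250 ng/mL final) plus ATP (1.25 mM final); secreted IL-1B measured by AlphaLISA after 16 hr, decreased signal indicating inhibition.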
Active calls of the source: *; i = inactive; ? = inconclusive; / = no result shown; ! = repeats disagree; [ ] = remark or other dose. Unless noted, calls follow the shape of the dose curve; as a rule, active = well fitted curve in the direction sought with a large enough effect; inconclusive = small, poorly fitted or top-dose-only effect, or another doubt; inactive = no such curve, though single readings can be large; an effect the other way counts as inactive or inconclusive.

SMILES	USP2a inh	ATXN viability	ATXN2 expr inh	USP1-UAF1 inh	IL-1B inflam inh
CCCCn1c(N)c(N(CC)C(=O)c2cnc(C)cn2)c(=O)[nH]c1=O	-0.8%	i	-3.3%	-2.1%	-12.6
COc1ccccc1NC(=O)CSC1=NCCN1	1.4%	i	20.8%	-9.5%	2.0
CCC(C)Sc1ccc(-c2nc3ccc(C)cn3c2NCc2ccccc2)cc1OC (centres undefined)	-1.6%	?	?	-12.4%	-99.6*
COc1ccccc1N1CCN(C(CNC(=O)C(=O)NCc2ccc(F)cc2)c2cccnc2)CC1 (centres undefined)	/	i	-22.4%	3.1%	/
CC(C)CNC(=O)N1[C@H](c2cccs2)[C@@H](C)C(=O)[C@@H](C)[C@@H]1c1cccs1	/	i	-6.7%	-1.2%	/
Cc1cccc2cc(CN(C(=O)c3ccc(N4CCCCC4)cc3)C3CC3)c(N3CCC(O)CC3)nc12	/	i	/	/	/
CN(C)c1ccc(NS(=O)(=O)c2cc(Cl)ccc2Cl)cc1	3.4%	i	31.8%	-3.4%	10.0
Cc1c(CCOC(=O)c2cc([N+](=O)[O-])cc([N+](=O)[O-])c2)sc[n+]1CC(=O)c1ccc(Br)cc1	-17.3%	i	-13.2%[11.3 µM]	-8.6%	-97.2*
COc1ccc(C2CC(c3ccccc3)n3nc(NC(=O)c4cccs4)nc3N2)cc1 (centres undefined)	-9.5%	i	-7.4%	-17.1%	-72.2*
CC(C)c1ccccc1OCCCCCNCCO	0.5%	i	-11.4%	-11.2%	-54.2*
N#C/C(=N\Nc1ccc(Cl)cc1)C(N)=S	1.3%	?	?	-25.5%	-81.4*
COC(=O)c1sc(NC(=O)OCc2ccccc2)nc1CCNC(=O)OC(C)(C)C	/	/	/	/	-3.9
COc1ccc(C(C)=O)c(O)c1	/	/	15.3µM*	/	/
Cc1ccc2c(c1)c(N=O)c(O)n2Cc1ccc(Cl)cc1	-6.5%	i	-2.3%	-28.7%	-73.5*
Cc1cccc(C)c1NC(=O)C1(C)CN(S(C)(=O)=O)CC(=O)N1Cc1ccc2c(c1)OCO2 (centres undefined)	/	/	/	/	0.8
COc1ncccc1C(=O)NC1CCCc2c1cnn2-c1cc(C)cc(C)c1 (centres undefined)	-2.1%	i	-11.2%	-24.3%	-55.6*
CCOC(=O)C1(Cc2ccc(Cl)cc2)CCN(CCCn2cccn2)CC1	1.2%	i	-18.6%	-16.5%	-57.6*
CCOc1cc(CN2CCN(c3cccc(C(F)(F)F)c3)CC2)ccc1OC	0.2%	i	-14.4%	-8.7%	-56.3*
CCOc1cc(C)c(S(=O)(=O)Nc2ccc3cn[nH]c3c2)cc1C	-8.7%	i	4.1%	-8.8%	-69.6*
CCOc1ccc(OCC)c(NC(=O)c2nnn(CC(=O)Nc3cc(Cl)ccc3OC)c2N)c1	/	10µM*	?	-24.6%	/
COc1cccc(/C=C/C(=O)c2ccc(NS(=O)(=O)c3ccc(C)cc3)cc2)c1	0.4%	i	?	-6.2%	-99.4*
CC1(C)S[C@@H]2[C@H](NC(=O)[C@H](N)c3ccccc3)C(=O)N2[C@H]1C(=O)OC1OC(=O)c2ccccc21 (some centres undefined)	3.4%	i	-3.9%	7.2%	-56.4*
CC(C)CN1C(=O)CSCC1(C)C(=O)Nc1ccc2c(c1)OCCO2 (centres undefined)	/	/	/	/	-15.9
O=C(NCCCN1CCCC1)c1cc2c(Cl)nc3ccccc3c2s1	-0.6%	?	?	-8.1%	/
CCN(CC)C(=O)C1=C(C)N(Cc2ccccc2)C(=O)C(CC(=O)NC2CC2)C1 (centres undefined)	/	i	-4.0%	-9.3%	-25.5
SMILES	USP2a inh	ATXN viability	ATXN2 expr inh	USP1-UAF1 inh	IL-1B inflam inh
CCCN(CCc1cccs1)[C@H]1CCc2c(O)cccc2C1	/	i	-7.4%	/	/
N#Cc1ccccc1NS(=O)(=O)c1cc2c3c(c1)CCN3C(=O)CC2	-1.3%	i	7.5%	-22.0%	21.6
CCN(CC)CCOC(=O)c1ccc(NC(=O)CCCN2C(=O)S/C(=C/c3ccc(OC)cc3)C2=S)cc1	0.3%	?	7.08µM*	?	-69.0*
c1ccc(CN2CCN(c3nc(NCc4ccco4)c4ccccc4n3)CC2)cc1	-6.1%	i	?	-6.3%	-64.0*
Cc1cc(C=O)c(C)n1-c1ccc(N2CCOCC2)c([N+](=O)[O-])c1	0.7%	i	-14.3%	-3.2%	-4.3
NCCCC[C@H]1CN=C(N)N1CCc1cccc2ccccc12	/	i	3.4%	13.8%	-14.3
Cn1cnc([N+](=O)[O-])c1S(=O)(=O)Nc1ccccc1	/	i	0.7%	-10.6%	-97.5*
CC(=O)NC(c1ccco1)c1cc(Cl)c2ccccc2c1O (centres undefined)	-8.9%	i	-11.3%	/	/
O=C1C=C(c2ccc(O)cc2)C[C@@H](c2ccc(Cl)cc2)C1	-6.9%	?	?	?	-75.4*
CC(C)Cc1nc2oc3c(Cl)ncnc3c2c2c1CCC2	-0.5%	?	?	-9.4%	-101.8*
CCCc1nc2ccc(C(=O)OC)cn2c1Cc1ccc(C)cc1	/	?	0.0%	/	16.7
CCCCCN(C(=O)CCC(=O)OCC(=O)c1ccc(C(C)CC)cc1)c1c(N)n(CCCC)c(=O)[nH]c1=O (centres undefined)	1.7%	i	-14.6%	-10.8%	-67.8*
CC(C)CC(COCc1ccc(Cl)cc1)N1CCN(C(=O)c2cccc(C(F)(F)F)c2)CCC1=O (centres undefined)	-1.1%	?	-33.9%	-30.8%	-23.7
C(=NNc1ccc2ccccc2n1)c1ccccn1	/	2µM*	-78.3%	/	52.6
CCc1nnc(NS(=O)(=O)c2ccc(NC(=S)NC(=O)/C=C/c3ccc(C(C)C)cc3)cc2)s1	-25.2%	i	-15.7%	25.1µM*	22.4
COc1ccc(N(CC(=O)NCc2cccs2)S(=O)(=O)c2ccc(C(C)=O)cc2)cc1	/	i	/	0.0%	-1.4

Bioassay records deposited in PubChem BioAssay by National Center for Advancing Translational Sciences (NCATS).
